Results from PubChem BioAssay (EPA / NIEHS).
Results filed as inconclusive are left out. Calls of active or inactive are those of the source. The calls were made as follows, unless noted: active = hit-call score of the fitted dose curve at least 0.9, where 1 is the maximum; inactive = score below 0.9.

Assays:
[1] = target: Estrogen receptor (Homo sapiens) (UniProt P03372); assay: ATG_ERa_TRANS: Attagene TRANS-FACTORIAL HepG2 Assay for human Estrogen Receptor alpha (ERa) (AID 2282970; active = hit-call score of the fitted dose curve at least 0.9, where 1 is the maximum); conditions: HepG2 Attagene TRANS ERa GAL4 reporter, mRNA
How it was run: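 HepG2 cells transiently transfected with multiplexed GAL4-UAS reporter units read out chimeric NR-Gal4 activity. After 24 h compound exposure, reporter mRNA was quantified by RT-PCR, 6-FAM labeling, HpaI digestion and capillary electrophoresis, relative to DMSO.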

[2] = read-out: Vascular endothelial growth factor receptor 2 (Homo sapiens) (UniProt P35968); assay: BSK_4H_VEGFRII: BioMAP Diversity Plus: 4H Assay for Vascular endothelial growth factor receptor 2 (VEGFR2) Biomarker Activity (AID 2283031); conditions: primary human endothelial cells (HUVEC); actives raise or lower the signal;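 as to AC50: cell-surface VEGFR2 protein level quantified by ELISA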
How it was run: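 Primary human umbilical vein endothelial cells (4H system), 24 h exposure; cell-surface VEGFR2 measured by ELISA. Bidirectional fitting versus DMSO; cytotoxicity checked in parallel by SRB total-protein staining.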

[3] = read-out: Human Leukocyte Antigen - DR isotype (HLADR), HLA-DRA (gene 3122); assay: BSK_BE3C_HLADR: BioMAP Diversity Plus: BE3C Assay for Human Leukocyte Antigen - DR isotype (HLADR) Biomarker Activity (AID 2283032); conditions: primary human bronchial epithelial cells; actives raise or lower the signal
How it was run: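 Signal came from an ELISA for HLA-DR in human bronchial epithelial primary cells harvested 24 h after treatment; gain- and loss-of-signal fitting used DMSO controls as reference.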

[4] = read-out: Interleukin-8 (IL8), CXCL8 (gene 3576); assay: BSK_CASM3C_IL8: BioMAP Diversity Plus: CASM3C Assay for Interleukin-8 (IL8) Biomarker Activity (AID 2283042); conditions: primary human coronary artery smooth muscle cells; actives raise or lower the signal
[5] = read-out: Low-density lipoprotein receptor (LDLR), LDLR (gene 3949); assay: BSK_CASM3C_LDLR: BioMAP Diversity Plus: CASM3C Assay for Low-density lipoprotein receptor (LDLR) Biomarker Activity (AID 2283045); conditions: primary human coronary artery smooth muscle cells; actives raise or lower the signal;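 also: LDLR protein level on the cell surface quantified by ELISA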
[6] = read-out: Urokinase-type plasminogen activator receptor (uPAR), PLAUR (gene 5329); assay: BSK_CASM3C_uPAR: BioMAP Diversity Plus: CASM3C Assay for Urokinase-type plasminogen activator receptor (uPAR) Biomarker Activity (AID 2283054); conditions: primary human coronary artery smooth muscle cells; actives raise or lower the signal;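 also: cell-surface uPAR protein level quantified by ELISA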
[7] = read-out: E-selectin (Homo sapiens) (UniProt P16581); assay: BSK_LPS_Eselectin: BioMAP Diversity Plus: LPS Assay for Eselectin Biomarker Activity (AID 2283077); conditions: primary human HUVEC with PBMC; actives raise or lower the signal
How it was run: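 Human umbilical vein endothelial cells co-cultured with PBMC under LPS stimulation; cell-surface E-selectin measured by ELISA 24 h after dosing. Change in either direction versus DMSO, with SRB total-protein staining in parallel cultures for cytotoxicity.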

[8] = read-out: Interleukin-8 (IL8), CXCL8 (gene 3576); assay: BSK_LPS_IL8: BioMAP Diversity Plus: LPS Assay for Interleukin-8 (IL8) Biomarker Activity (AID 2283078); conditions: primary human HUVEC with PBMC; actives raise or lower the signal
How it was run: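 Human umbilical vein endothelial cells co-cultured with PBMC, LPS-stimulated, exposed to compound for 24 h. IL-8 quantified by ELISA; fitted in both directions against DMSO, with SRB total-protein staining of parallel cultures for cytotoxicity.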

[9] = BSK_LPS_SRB: Viability Assessment in the BioMAP Diversity Plus: LPS Assay (AID 2283079); conditions: primary human HUVEC with PBMC;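 also: total protein by sulforhodamine B absorbance as a cytotoxicity measure; measured one day after compound addition; fitted in both directions against DMSO so loss or gain of signal counts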
How it was run: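 Co-culture of human umbilical vein endothelial cells and PBMC, read 24 h after dosing. Total protein by 0.1% SRB staining after 10% TCA fixation, absorbance at 560 nm; bidirectional fit against DMSO.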

[10] = read-out: Monocyte Chemoattractant Protein-1 (MCP1), CCL2 (gene 6347); assay: BSK_LPS_MCP1: BioMAP Diversity Plus: LPS Assay for Monocyte Chemoattractant Protein-1 (MCP1) Biomarker Activity (AID 2283081); conditions: primary human HUVEC with PBMC; actives raise or lower the signal;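 as to AC50: secreted MCP-1 protein quantified by ELISA in culture supernatant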
How it was run: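 Human umbilical vein endothelial cells co-cultured with PBMC, LPS-stimulated; secreted MCP-1 measured by ELISA 24 h after compound addition. Bidirectional curve fitting against DMSO baseline; SRB total-protein staining in parallel cultures for cytotoxicity.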

[11] = read-out: Macrophage colony-stimulating factor (MCSF), CSF1 (gene 1435); assay: BSK_LPS_MCSF: BioMAP Diversity Plus: LPS Assay for Macrophage colony-stimulating factor (MCSF) Biomarker Activity (AID 2283083); conditions: primary human HUVEC with PBMC; actives raise or lower the signal
How it was run: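 HUVEC–PBMC co-culture, M-CSF measured by ELISA 24 h after chemical dosing. Fitted in both directions relative to DMSO as negative control; overt cytotoxicity assessed by SRB total-protein staining in parallel cultures.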

[12] = read-out: Tissue Factor, F3 (gene 2152); assay: BSK_LPS_TissueFactor: BioMAP Diversity Plus: LPS Assay for Tissue Factor Biomarker Activity (AID 2283084); conditions: primary human HUVEC with PBMC; actives raise or lower the signal
How it was run: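 Human umbilical vein endothelial cells co-cultured with PBMC were dosed with compound. Cell-surface CD142 was measured by ELISA 24 h later. Activity was fitted bidirectionally against DMSO, with SRB total-protein staining in parallel cultures for cytotoxicity.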

[13] = read-out: Tumor necrosis factor (Homo sapiens) (UniProt P01375); assay: BSK_LPS_TNFa: BioMAP Diversity Plus: LPS Assay for Tumour Necrosis Factor alpha (TNFa) Biomarker Activity (AID 2283085); conditions: primary human HUVEC with PBMC; actives raise or lower the signal
How it was run: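 Primary human vascular co-culture of HUVEC and PBMC; TNFa ELISA 24 h after treatment, analysed as increase or decrease relative to DMSO control.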

[14] = read-out: Vascular cell adhesion molecule 1 (VCAM1), VCAM1 (gene 7412); assay: BSK_LPS_VCAM1: BioMAP Diversity Plus: LPS Assay for Vascular cell adhesion molecule 1 (VCAM1) Biomarker Activity (AID 2283086); conditions: primary human HUVEC with PBMC; actives raise or lower the signal
How it was run: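 Primary human vascular co-culture (umbilical vein endothelium plus PBMC) stimulated with LPS received chemical; 24 h later VCAM-1 was read by ELISA. Overt cytotoxicity was assessed by sulforhodamine B staining of parallel cultures at the same time point.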

CD40, CD40 (gene 958) = assay: BSK_SAg_CD40: BioMAP Diversity Plus: SAg Assay for CD40 Biomarker Activity (AID 2283088); conditions: primary human HUVEC with PBMC; actives raise or lower the signal
How it was run: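 HUVEC plus PBMC co-culture, superantigen-activated, with CD40 read by ELISA 24 h after dosing. Curves fitted in both directions against DMSO. Overt cytotoxicity checked by parallel SRB total-protein staining.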

CD69, CD69 (gene 969) = assay: BSK_SAg_CD69: BioMAP Diversity Plus: SAg Assay for CD69 Biomarker Activity (AID 2283089); conditions: primary human HUVEC with PBMC; actives raise or lower the signal;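 as to AC50: cell surface CD69 protein quantified by ELISA with fluorescence detection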
How it was run: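 Endothelial/PBMC co-culture; chemical added; 24 h incubation; CD69 ELISA with fluorescence detection; bidirectional fit vs DMSO.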

[15] = read-out: Monocyte Chemoattractant Protein-1 (MCP1), CCL2 (gene 6347); assay: BSK_SAg_MCP1: BioMAP Diversity Plus: SAg Assay for Monocyte Chemoattractant Protein-1 (MCP1) Biomarker Activity (AID 2283090); conditions: primary human HUVEC with PBMC; actives raise or lower the signal
How it was run: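 MCP-1 levels in the endothelial–PBMC SAg co-culture were quantified by ELISA at 24 h post-dosing; both increases and decreases versus DMSO scored. Cytotoxicity monitored by SRB total protein in parallel cultures.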

[16] = read-out: E-selectin (Homo sapiens) (UniProt P16581); assay: BSK_SAg_Eselectin: BioMAP Diversity Plus: SAg Assay for Eselectin Biomarker Activity (AID 2283091); conditions: primary human HUVEC with PBMC; actives raise or lower the signal
How it was run: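 Human umbilical vein endothelial cells co-cultured with peripheral blood mononuclear cells, SAg system. E-selectin is measured by ELISA 24 h after dosing and fitted bidirectionally against DMSO. Cytotoxicity is checked by SRB staining of parallel cultures.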

[17] = read-out: Monokine induced gamma interferon (MIG), CXCL9 (gene 4283); assay: BSK_SAg_MIG: BioMAP Diversity Plus: SAg Assay for Monokine induced gamma interferon (MIG) Biomarker Activity (AID 2283092); conditions: primary human HUVEC with PBMC; actives raise or lower the signal
How it was run: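 Measures CXCL9 protein by ELISA in a human vascular primary-cell co-culture (umbilical vein endothelium with PBMC) 24 h after chemical addition. Activity is scored up or down from the DMSO control.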

[18] = BSK_SAg_PBMCCytotoxicity: PBMC Cytotoxicity Assessment in the BioMAP Diversity Plus: SAg Assay (AID 2283093); conditions: primary human HUVEC with PBMC;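 also: PBMC viability measured as Alamar Blue reduction fluorescence at 546/580 nm; fitted both ways against DMSO so a hit may be loss or gain of signal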;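 as to AC50: PBMC superantigen activated with SEB plus TSST-1 one hour after compound addition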
How it was run: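 Human umbilical vein endothelial cells co-cultured with PBMC; PBMC (75,000/well) pre-treated with compound 1 h, then activated with SEB and TSST-1 (20 ng/mL final each) for 90 h. Alamar Blue added 6 h, fluorescence 546/580 nm; bidirectional fit versus DMSO.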

Measured: AC50

Tumor necrosis factor (Homo sapiens), sequence (P01375 whole entry, looked up): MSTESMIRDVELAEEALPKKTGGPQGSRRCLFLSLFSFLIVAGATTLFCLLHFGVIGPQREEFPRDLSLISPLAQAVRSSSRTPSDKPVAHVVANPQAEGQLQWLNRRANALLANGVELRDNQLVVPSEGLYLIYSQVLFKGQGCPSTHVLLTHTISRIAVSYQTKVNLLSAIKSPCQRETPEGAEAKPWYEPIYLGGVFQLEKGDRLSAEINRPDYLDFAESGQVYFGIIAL
E-selectin (Homo sapiens), sequence (P16581 whole entry, looked up): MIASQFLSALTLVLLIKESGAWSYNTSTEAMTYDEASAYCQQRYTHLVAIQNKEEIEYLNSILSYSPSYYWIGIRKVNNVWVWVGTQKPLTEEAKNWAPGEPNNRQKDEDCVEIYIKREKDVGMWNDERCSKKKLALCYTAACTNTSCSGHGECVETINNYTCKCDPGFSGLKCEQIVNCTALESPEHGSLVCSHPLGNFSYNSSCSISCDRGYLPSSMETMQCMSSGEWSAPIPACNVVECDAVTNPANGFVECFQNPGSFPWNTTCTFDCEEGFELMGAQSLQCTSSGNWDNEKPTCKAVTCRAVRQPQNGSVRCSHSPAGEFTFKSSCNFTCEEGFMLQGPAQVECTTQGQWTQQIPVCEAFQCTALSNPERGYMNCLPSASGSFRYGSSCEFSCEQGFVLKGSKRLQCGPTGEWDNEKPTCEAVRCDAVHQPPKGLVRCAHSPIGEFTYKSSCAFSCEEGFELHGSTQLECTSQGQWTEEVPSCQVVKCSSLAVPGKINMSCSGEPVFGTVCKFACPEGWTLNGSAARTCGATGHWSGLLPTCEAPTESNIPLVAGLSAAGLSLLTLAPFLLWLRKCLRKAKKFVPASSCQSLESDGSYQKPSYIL
Estrogen receptor (Homo sapiens), sequence (P03372 whole entry, looked up, the tested form may be a part): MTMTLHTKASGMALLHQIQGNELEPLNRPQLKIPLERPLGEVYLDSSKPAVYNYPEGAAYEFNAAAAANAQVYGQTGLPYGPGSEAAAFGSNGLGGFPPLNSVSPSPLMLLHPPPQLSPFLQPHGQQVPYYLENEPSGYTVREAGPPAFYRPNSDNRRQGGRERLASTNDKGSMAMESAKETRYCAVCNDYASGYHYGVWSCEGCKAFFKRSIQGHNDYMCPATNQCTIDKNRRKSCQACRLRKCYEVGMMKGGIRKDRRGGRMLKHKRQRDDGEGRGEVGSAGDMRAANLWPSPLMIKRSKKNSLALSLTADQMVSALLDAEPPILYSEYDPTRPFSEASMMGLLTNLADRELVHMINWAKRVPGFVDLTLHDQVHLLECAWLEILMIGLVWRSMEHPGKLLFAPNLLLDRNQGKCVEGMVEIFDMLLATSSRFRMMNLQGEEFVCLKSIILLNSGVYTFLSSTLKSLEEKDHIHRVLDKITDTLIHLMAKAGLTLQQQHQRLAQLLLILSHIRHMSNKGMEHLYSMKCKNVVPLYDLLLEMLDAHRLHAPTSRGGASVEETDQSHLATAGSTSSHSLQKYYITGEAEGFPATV

CCCOC(=O)c1ccccc1C(=O)OCCC
active: [1] 33.7 µM | [3] 0.274 µM | [6] 5.19 µM | [11] 7.39 µM | [13] 20 µM | [15] 20 µM
inactive: all other assays above

O=C(CCl)c1ccccc1
active: [3] 30.4 µM | [4] 11.2 µM | [5] 33 µM | [6] 10.4 µM | [7] 6.13 µM | [8] 7.85 µM | [9] 15.2 µM | [10] 6.34 µM | [11] 4.37 µM | [12] 5.81 µM | [13] 4.58 µM | [14] 3.68 µM | CD40, CD40 (gene 958) 5.77 µM | CD69, CD69 (gene 969) 6.19 µM | [15] 6.73 µM | [16] 3.31 µM | [17] 8.77 µM | [18] 4.68 µM
inactive: [2]

O=[N+]([O-])c1ccc(Cl)cc1
not listed: [1]
inactive: all other assays above

CCN(CC)C(=S)S
inactive: [1]

CC(C)(c1cc(Cl)c(O)c(Cl)c1)c1cc(Cl)c(O)c(Cl)c1
inactive: [4]
active: [2] 6.9 µM | [3] 9.27 µM | [6] 32.5 µM | [8] 32.5 µM | [9] 31.7 µM | [10] 31.3 µM | [11] 17.2 µM | [12] 31.3 µM | [13] 31.4 µM | [14] 29.8 µM | CD69, CD69 (gene 969) 26.3 µM | [15] 31.9 µM | [16] 23.5 µM | [18] 36.3 µM

N#CCNCC#N
inactive: [1]

COc1ccc(CO)cc1
not listed: [1] | [2]
inactive: all other assays above

C=CCN(CC=C)C(=O)C(Cl)Cl
not listed: [1]
inactive: all other assays above
